PubChem BioAssay AID493084 (National Center for Advancing Translational Sciences (NCATS), 2011)
Out of some 360,000 compounds screened, about 650 (0.18%) were called active. Many of the other results were omitted from the sample, so actives are more common in it than they were. A number with no mark means an inactive call. No stated cut-off is given here; in the data, active means activation above about 30%; inactive means the rest.
Further: 0% is about no effect.

These compounds were tested against Thyrotropin-releasing hormone receptor (Homo sapiens) (UniProt P34981) (assay: qHTS for Small Molecule Agonists and Allosteric Enhancers of Human TRH Receptor: Primary Screen for Agonists.). Details: TRHR cells, calcium flux fluo-8, FDSS agonist mode; at 2 µM; hits give high values.
Chain of Thyrotropin-releasing hormone receptor (Homo sapiens) (P34981 whole entry, looked up): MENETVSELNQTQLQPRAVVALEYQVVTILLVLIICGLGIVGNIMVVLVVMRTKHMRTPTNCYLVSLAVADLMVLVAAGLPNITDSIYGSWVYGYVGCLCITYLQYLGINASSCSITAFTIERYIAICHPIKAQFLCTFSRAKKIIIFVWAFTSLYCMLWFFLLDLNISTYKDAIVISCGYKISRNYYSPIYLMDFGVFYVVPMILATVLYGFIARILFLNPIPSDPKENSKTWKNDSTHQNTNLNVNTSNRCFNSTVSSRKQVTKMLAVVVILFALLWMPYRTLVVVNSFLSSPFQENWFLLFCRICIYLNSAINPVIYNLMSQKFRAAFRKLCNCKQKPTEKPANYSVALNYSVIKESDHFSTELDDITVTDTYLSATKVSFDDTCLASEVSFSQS
Text: NIH Chemical Genomics Center [NCGC] NIH Molecular Libraries Probe Centers Network [MLPCN] MLPCN Grant: MH089816-01 Assay Submitter (PI): Marvin Gershengorn This project aims to identify small drug-like molecules that activate (agonists) the thyrotropin releasing hormone (TRH) receptor (TRHR) or enhance its TRH-stimulated activity (allosteric enhancers). TRHR, a drug-accessible cell surface receptor expressed in specific brain regions, and its ligand TRH have been implicated in several central nervous system disorders, including depression and anxiety. Small molecule TRHR agonists or allosteric enhancers that are metabolically stable and able to cross the blood-brain barrier might serve as probes to elucidate the roles of brain TRH receptors in animal models, and might be valuable as lead compounds for the development of drugs to treat patients with central nervous system disorders. Upon TRHR-Gq activation in TRHR cells, intracellular calcium is released from stores in the endoplasmic reticulum. […] This primary screen measures compound-induced activation of calcium release.
For the HTS assay freshly prepared cells are plated at a density of 2000/well in 3 ul of complete DMEM medium containing 10% serum in 1536-well plates and cultured over night at 37 C in a humidified incubator with 5% CO2. The next day, 2 ul of a no wash calcium dye (ABD Bioquest) was added to the cells and plates were incubated at room temperature for 1 hour. For the assay, assay plates were loaded into the FDSS kinetic plate reader. A 10 cycle (1 second/cycle) baseline measurement is taken and then the FDSS online 1536 pintool delivers 23 nl of compound library (as well as TRH controls) to the plate. The plate is measured for kinetically at 1 cycle/sec for 180 seconds and is considered to be the agonist portion of the assay (eg, compounds which activate a positive calcium response during this portion are flagged as potential agonists). Following the 180 second read, 1 ul of either an EC20 (positive modulation assay) is delivered by an onboard pipette head. Measurements are taken kinetically for an additional 180 seconds. TRHR FDSS Screening Protocol 1. Reagent, 3 uL 2000 cells/well 1536 TC treated Black plate in media containing 10% FCS 2. Time, 18 hours, 33.5C 5% CO2 (cells grown at 37C) 3. Reagent, 2 uL ABD fluo-8 Ca dye 4. Time, 30 min-1.5hrs hours, Room temp (6 plates/batch) 5. Detector, EX 480/EM 530C, FDSS 10 cycles baseline (1sec/cycle) 6. Compound, 23 nL of stock solution from library 7. Detector, EX 480/EM 530C, FDSS […] (1sec/cycle) Agonist mode 8. Compound, 1 ul EC20 of TRH made up in HEPES HBSS, 10 nM final 9. Detector, EX 480/EM 530C, FDSS 100 cycles (1sec/cycle) Potentiator mode
With `CCOC(=O)c1ccc2[nH]c3c(c2c1)CCCC3NC=O` (centres undefined) the activation was 0.37%. In the case of `C=CCSc1nnc(N2C(=O)C(O)=C(C(=O)c3ccco3)C2c2ccc(F)cc2)s1` (centres undefined), the activation is reported as 48.4% (active). Compound `COc1cccc2c1cc1c(=O)n(CC(=O)N3CCN(c4ccccc4)CC3)nc(C)n12` has an activation of 0.0688%. With `Cc1ccccc1NC(=O)CN1C(=O)C(C)(C)c2ccccc21` the activation was 0.364%. With `Cc1nn(C(C)C(=O)NCCc2ccccc2)c(=O)c2c1sc1ccccc12` (centres undefined) the activation was -0.291%. Compound `CCOC(=O)c1cccc(NC(=O)c2cc(CN3CCCC3)on2)c1` has an activation of 0.429%. `CCC(C)Nc1oc(-c2ccc(COc3ccc(Cl)cc3)o2)nc1C#N` (centres undefined) was tested, and the activation was 0.327%. In the case of `Cc1c(NC(=O)C(C)(C)C)cccc1-c1nc2ccccc2s1`, the activation is reported as 1.53%. `CCc1ccc(S(=O)(=O)n2ccnc2)cc1` showed an activation of 0.631%. `CCOC(=O)C1CCN(c2nc3c(S(=O)(=O)c4ccc(CC)cc4)nnn3c3ccc(Cl)cc23)CC1` was tested, and the activation was 0.759%. `COc1ccc(-n2ccn(CC(=O)Nc3ccc(C)c(C)c3)c(=O)c2=O)cc1OC` was tested, and the activation was 0.851%. `Cc1ccc(C(=O)NC2CCN(C#N)CC2)cc1` was tested, and the activation was 0.438%. Compound `COc1ccc(C(=O)Nc2nonc2-c2ccc(OC)c(OC)c2)cc1Cl` has an activation of -1.06%. Work on `COc1ccccc1NC(=O)CSc1oc(-c2ccco2)nc1S(=O)(=O)c1ccc(Br)cc1` yielded an activation of -0.526%. `Cc1c(C)n(Cc2ccc(Cl)cc2)c2ccc(C(=O)NCCc3ccc(S(N)(=O)=O)cc3)cc12` was tested, and the activation was 0.277%. Work on `CCCNC(=O)C(CC)n1nc(CC)n2c(cc3oc(C)cc32)c1=O` (centres undefined) yielded an activation of 0.892%. `CCc1ccc(-n2nnc(-c3nc(-c4ccccc4)no3)c2C)cc1` gave an activation of 0.119%. With `Nc1ccc2nc3c(=O)[nH]c(=S)[nH]c3nc2c1` the activation was 35.9% (active). Compound `COc1cc(OC)c(OC)cc1/C=C/c1nc2cc3ccccc3cc2c(=O)n1-c1ccc(F)c(Cl)c1` has an activation of 0.234%. `CCOc1cccc2c1N[C@@H](c1ccc(C(=O)O)cc1)[C@H]1CC=C[C@@H]21` gave an activation of 0.0412%. `Cc1ccc(Cl)cc1N1CCN(C(=O)c2cn(C)c3ccc(S(=O)(=O)N(C)C4CCCCC4)cc3c2=O)CC1` was tested, and the activation was -1.19%. For `CCOC(=O)c1c(S(=O)(=O)N2CCC(C(=O)NCc3ccccc3OC)CC2)c(C)n(C)c1C`, the activation was -0.102%. With `COC1=C/C(=C/c2c(N)n3nc(CC(=O)N4CCOCC4)sc3nc2=O)C=CC1=O` the activation was 15.5%. Work on `Cn1nnnc1Sc1ncnc2scc(-c3ccccc3[N+](=O)[O-])c12` yielded an activation of -0.547%. Compound `COc1ccc(CCNC(=O)CCCCn2c(=O)c3ccccc3n(Cc3ccccc3)c2=O)cc1OC` has an activation of -0.65%. In the case of `N#Cc1nc(/C=C/c2ccc(F)cc2)oc1NC1CCCCC1`, the activation is reported as 0.903%. `Cc1noc(C)c1-c1ccc2ncnc(NCc3ccc(F)c(F)c3)c2c1` showed an activation of 21.5%. Compound `CCc1ccc2oc(-c3ccc(C)c(NC(=O)/C=C/c4ccco4)c3)nc2c1` has an activation of -0.323%. In the case of `Cc1nc2ccn(Cc3cccnc3)c(=O)c2cc1C(=O)N1CCN(c2ccccc2F)CC1`, the activation is reported as -0.337%. For `COc1ccc(NC(=O)c2ccc3oc(=O)c(S(=O)(=O)c4ccc(F)cc4)cc3c2)c(OC)c1`, the activation was -0.513%. In the case of `CCOC(=O)c1cc2c(=O)n3ccccc3nc2n(CCCOC)c1=NC(=O)C(C)Oc1ccccc1` (centres undefined), the activation is reported as 0.485%. `O=C1CCN(Cc2ccc([N+](=O)[O-])cc2)CCN1[C@H](CO)Cc1ccccc1` was tested, and the activation was 1.11%. `COc1ccccc1N1CCN(S(=O)(=O)CCNC(=O)COc2ccc(F)cc2)CC1` showed an activation of -0.566%. In the case of `CCCN(CCC)c1nc2c(C)cccn2c(=O)c1/C=C1/SC(=S)N(Cc2ccco2)C1=O`, the activation is reported as 12%. With `CCCCCCc1cc2cc(-c3nnc(-c4ccccc4)o3)c(=O)oc2cc1O` the activation was 185% (active). `COc1ccc(CCNC(=O)Cn2c(=O)n(-c3ccccc3)c(=O)c3c(C)c(C)sc32)cc1OC` gave an activation of -1.42%. With `COc1ccc(NC(=O)CSc2nc3ccccc3n2CC(=O)N2CCCCC2C)cc1` (centres undefined) the activation was -0.312%. For `Cc1ccc2nc(N3C(=O)C(O)=C(C(=O)c4ccco4)C3c3cccc(O)c3)sc2c1` (centres undefined), the activation was 0.69%. `CCOc1ccc(/C=C(\C#N)c2nc3ccccc3c(=O)[nH]2)cc1OC` showed an activation of 2.27%. In the case of `CCOc1ccc(NC(=O)c2cnn(-c3ccccc3)c2-n2cccc2)cc1`, the activation is reported as -2.32%. For `CCOC(=O)c1nnn(CC(=O)NC(=O)Nc2ccccc2F)c1C(=O)OCC`, the activation was 1.07%. In the case of `C=CCC1=C/C(=C\c2c(N)n3nc(CC(=O)N4CCOCC4)sc3nc2=O)C=C(OC)C1=O`, the activation is reported as 162% (active). In the case of `CCOC(=O)c1c(C)oc2nc(C)nc(N3CCN(c4ccc(OC)cc4)CC3)c12`, the activation is reported as -1%. Work on `Cc1ccc(S(=O)(=O)NC(N)=NCCC[C@@H](NC(=O)CNC(=O)c2ccccc2)C(=O)Nc2cc(C(F)(F)F)ccc2Cl)cc1` yielded an activation of -1.22%. For `COc1cc2ccccc2cc1C(=O)Nc1cccc(-c2nc3ccccc3o2)c1`, the activation was 0.963%. `O=C(NCc1nnc(C(=O)Nc2ccc(C(F)(F)F)cc2Cl)o1)c1ccccc1` gave an activation of -2.31%. `CCc1ccccc1NC(=S)Nc1cc(OC)c(NC(=O)C(C)C)cc1OC` was tested, and the activation was 0.112%. Work on `O=C(CSc1nc(C2CC2)nc2ccccc12)Nc1ccc2c(c1)OCCO2` yielded an activation of -1.49%. `O=C(Cn1cnc2c(oc3ccccc32)c1=O)Nc1ccc(OC(F)(F)F)cc1` was tested, and the activation was 0.788%. Compound `CSc1ccc(NC(=O)Cn2nnnc2-c2ccccc2F)cc1` has an activation of 0.477%. `CCOC(=O)C1CCCN(S(=O)(=O)c2cc(-c3cc(C)no3)ccc2OC)C1` (centres undefined) showed an activation of -0.0318%. With `CC(C)CNc1ncnc2c1nnn2C` the activation was -0.593%. For `COc1ccc(-c2onc(C)c2C)cc1S(=O)(=O)NCC1CCN(Cc2cccc(F)c2)CC1`, the activation was -0.0549%. With `C/C(=C/c1ccccc1)C(=O)N1CCN(c2ccccc2)CC1` the activation was -0.0779%. `Cc1cccc(CC(=O)N2CC(=O)Nc3ccc(F)cc3C2c2ccccc2)c1` (centres undefined) showed an activation of -0.138%. In the case of `COc1cc(Cl)c(NC(=O)CC(C)S(=O)(=O)c2cc3c(cc2C)NC(=O)CO3)c(OC)c1` (centres undefined), the activation is reported as -0.196%. `COc1cccc(CNC(=O)Cc2csc3nc(-c4ccccc4)cn23)c1` showed an activation of -0.21%. `CCN(c1ccc(Cl)cc1)S(=O)(=O)c1nnc(NC(=O)c2ccco2)s1` was tested, and the activation was -0.115%. `COc1ccc(-n2c(SCC(=O)Nc3ccc(Cl)c(C)c3)nc3n[nH]c(C)c3c2=N)cc1` was tested, and the activation was 0.481%. In the case of `O=C(Cc1ccc(Cl)cc1)NCC(c1cccs1)S(=O)(=O)c1ccc(Cl)cc1` (centres undefined), the activation is reported as -0.0259%. In the case of `N#Cc1nc(Nc2cc(F)cc(Cl)c2)nc(NC2CCCC2)n1`, the activation is reported as 1.3%. With `COc1cc(/C=C2/SC(=S)N(Cc3ccccc3)C2=O)cc(OC)c1O` the activation was 33.6% (active). In the case of `Cc1nc2ccc(S(=O)(=O)N(CC(=O)Nc3ccc(F)cc3)Cc3ccccc3)cc2s1`, the activation is reported as -0.726%. For `CCc1nnc(NC(=O)[C@@H](NC(=O)c2cccc(C)c2)C(C)C)s1`, the activation was 47.4% (active). `CC1CCCN(c2csc3ccc(F)cc3c2=O)C1` (centres undefined) showed an activation of 0.824%. In the case of `N#CN1CCC(NS(=O)(=O)c2cccc(F)c2)C1` (centres undefined), the activation is reported as 0.751%. `COC(=O)c1ccccc1NC(=O)c1ccc(C#N)cc1` was tested, and the activation was 0.34%. Compound `O=C(O)CCC(=O)Nc1ccc(N2CCOCC2)cc1` has an activation of 0.0804%. Work on `CCOc1ccc2nc(N3CCC(C(=O)Nc4cc(C)ccc4C)CC3)sc2c1` yielded an activation of -0.106%. For `CN1CCOc2cc(S(=O)(=O)N3CCN(S(=O)(=O)c4c(F)cccc4F)CC3)cnc21`, the activation was -0.448%. Work on `N#Cc1nc(Nc2cccc(Cl)c2)nc(NC2CCCC2)n1` yielded an activation of -2.51%. `CC(=O)Nc1c(C)nn(-c2ccccc2)c1N1CCC(C(=O)Nc2cc(Cl)ccc2C)CC1` showed an activation of -0.0803%. In the case of `O=C(/C=C/c1ccc(N2CCOCC2)cc1)c1ccccc1`, the activation is reported as 42.4% (active). Work on `C/C(=N\NC(N)=S)c1ccncc1` yielded an activation of 0.334%. Work on `CCOc1ccc(C2C(=O)N(C3CCCCC3)CC(=O)N2CCC2=CCCCC2)cc1OC` (centres undefined) yielded an activation of 0.439%. `COc1cc(/C=C(\C#N)c2nc3ccccc3[nH]2)ccc1O` was tested, and the activation was 33.3% (active). `CCOC(=O)c1ccc(-c2ccc(/C=C(\C#N)C(=O)Nc3ccc(C)cc3)o2)cc1` gave an activation of 1.6%. `O=C1C(F)N([S+](=O)([O-])c2ccc3c(c2)OCCO3)CCN1[S+](=O)([O-])c1c(F)cccc1F` (centres undefined) was tested, and the activation was 0.239%. Work on `O=S(=O)(c1ccc2c(c1)OCCO2)N1CCN(S(=O)(=O)c2cc(F)ccc2F)CC1` yielded an activation of -0.372%. For `CCN1/C(=C\c2ccc3ccccc3[n+]2CC)Sc2cc(C)ccc21`, the activation was 34.6% (active). Work on `COc1ccc(CNC(=O)Cc2coc3ccc(C(C)C)cc23)cc1` yielded an activation of -0.0096%. `O=C1NC(=O)C2C1C(c1ccc([N+](=O)[O-])cc1)=NN2Cc1ccccc1` (centres undefined) was tested, and the activation was 34% (active). `CCCNC(=O)c1ccc2c(c1)ncn2-c1ccc(C)cc1C` showed an activation of -0.34%. For `Nc1c(C(=O)c2cccs2)sc2nsc(SCCN3CCCCC3)c12`, the activation was 99.5% (active).
